Source: PMC5540273 (PLoS ONE, 2017)

What was measured:
AAK1 = conditions: concentration: 1 μM, replicates: in singlicate; n = 1
ABL1-nonphosphorylated = conditions: concentration: 1 μM, replicates: in singlicate; n = 1
ABL1-phosphorylated = conditions: concentration: 1 μM, replicates: in singlicate; n = 1
ABL2 = conditions: concentration: 1 μM, replicates: in singlicate; n = 1
ACVR1B = conditions: concentration: 1 μM, replicates: in singlicate; n = 1
ACVR1 = conditions: concentration: 1 μM, replicates: in singlicate; n = 1
ACVR2A = conditions: concentration: 1 μM, replicates: in singlicate; n = 1
ACVR2B = conditions: concentration: 1 μM, replicates: in singlicate; n = 1
ACVRL1 = conditions: concentration: 1 μM, replicates: in singlicate; n = 1
ADCK3 = system: T1, ADCK3; conditions: concentration: 1 μM, replicates: in singlicate; n = 1
T1 construct: gene CABC1

ADCK4 = conditions: concentration: 1 μM, replicates: in singlicate; n = 1
AKT1 = conditions: concentration: 1 μM, replicates: in singlicate; n = 1
AKT2 = conditions: concentration: 1 μM, replicates: in singlicate; n = 1
VPS34 = system: T2, VPS34
T2 construct: gene PIK3C3

p38-alpha = system: T3, p38-alpha
T3 construct: gene MAPK14

p38-beta = system: T4, p38-beta
T4 construct: gene MAPK11

YANK1 = system: T5, YANK1
T5 construct: gene STK32A
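Throughout, for %Inh: KINOMEscan kinase panel screen.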
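Throughout, for Kd: kd values determined as follow-up on hits from a single-replicate KINOMEscan panel screen.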

| SMILES | %Inh (AAK1) | %Inh (ABL1-nonphosphorylated) | %Inh (ABL1-phosphorylated) | %Inh (ABL2) | %Inh (ACVR1B) | %Inh (ACVR1) | %Inh (ACVR2A) | %Inh (ACVR2B) | %Inh (ACVRL1) | %Inh (ADCK3) | %Inh (ADCK4) | %Inh (AKT1) | %Inh (AKT2) | Kd (VPS34) | Kd (p38-alpha) | Kd (ZAK) | Kd (p38-beta) | Kd (YANK1) |
| --- | --- | --- | --- | --- | --- | --- | --- | --- | --- | --- | --- | --- | --- | --- | --- | --- | --- | --- |
| CNc1nccc(-c2c(-c3ccc(F)cc3)ncn2CCCN2CCOCC2)n1 [SB-222516] | 0% | 23% | 0% | 12% | 19% | 8% | 4% | 4% | 15% | 1% | 0% | 18% | 0% |  |  |  |  |  |
| Clc1cccc(-c2nc(Nc3ccncc3)c3ccccc3n2)c1 [GW873004] | 0% | 51% | 14% | 28% | 72% | 0% | 25% | 15% | 9% | 30% | 20% | 11% | 0% |  |  |  |  |  |
| O=C(NCCCN1CCCC1=O)c1cnc(NCc2cc(Cl)ccc2Cl)nc1NC1CCNCC1 | 0% | 0% | 0% | 0% | 0% | 0% | 0% | 0% | 0% | 9% | 0% | 0% | 0% |  |  |  |  |  |
| CSc1nn2c(=O)cc(N3CCOCC3)nc2n1Cc1cccc(Cl)c1Cl [GSK2347225] | 7% | 0% | 0% | 14% | 0% | 18% | 0% | 12% | 0% | 18% | 28% | 0% | 9% | 0.00072 µM |  |  |  |  |
| CS(=O)(=O)CCNCc1ccc(-c2ccc3ncnc(Nc4ccc(OCc5ccccc5)c(Cl)c4)c3c2)o1.Cl [GW574783] | 13% | 0% | 0% | 0% | 0% | 2% | 4% | 22% | 0% | 23% | 20% | 46% | 21% |  |  |  |  |  |
| Clc1cc(Nc2ncnc3cc[nH]c23)ccc1OCc1ccccn1 | 7% | 48% | 0% | 0% | 28% | 10% | 0% | 0% | 5% | 9% | 3% | 10% | 19% |  |  |  |  |  |
| CC(C)N1CCC(n2cnc(-c3ccc(F)cc3)c2-c2ccnc(N)n2)CC1 [SB-223132] | 9% | 50% | 19% | 0% | 0% | 0% | 22% | 25% | 0% | 31% | 0% | 3% | 0% |  | 0.16 µM |  |  |  |
| CCc1nc(-c2cccc(N(C)S(=O)(=O)c3ccccc3)c2)c(-c2ccnc(Nc3ccc(N4CCN(C(C)=O)CC4)nc3)n2)s1 [GSK1645895] | 26% | 28% | 7% | 23% | 0% | 0% | 0% | 0% | 0% | 16% | 19% | 0% | 0% |  |  | 0.22 µM |  |  |
| Cl.Cn1ccc(-c2cccc(Nc3ccnc4cc(-c5nccs5)ccc34)c2)n1 [GW525701] | 50% | 0% | 1% | 10% | 0% | 3% | 0% | 0% | 0% | 6% | 55% | 0% | 7% |  |  |  |  |  |
| Cn1cc(-c2ccc3c(c2)CCN3C(=O)Cc2cccc(C(F)(F)F)c2)c2c(N)ncnc21 [GSK2606414] | 0% | 0% | 0% | 11% | 0% | 0% | 0% | 1% | 4% | 6% | 0% | 0% | 18% |  |  |  |  |  |
| COc1ccc(Nc2nccc(N3CCC(NC(=O)Nc4ccc5c(c4)OCO5)C3)n2)cc1 (centres unmarked) [GSK1379745] | 3% | 0% | 0% | 18% | 0% | 1% | 0% | 5% | 0% | 17% | 41% | 0% | 7% |  |  |  |  |  |
| COc1cc2c(Nc3cccc(NC(=O)c4ccccc4)c3)ncnc2cc1OCCCN1CCOCC1 [GSK223810] | 45% | 41% | 0% | 21% | 7% | 5% | 0% | 0% | 0% | 30% | 12% | 0% | 19% |  | 0.44 µM |  | 0.1 µM |  |
| FC(F)(F)c1ccc(-c2cc(-c3c[nH]nc3-c3ccccn3)ccn2)cc1 [GW599550] | 24% | 17% | 21% | 16% | 46% | 16% | 0% | 34% | 0% | 9% | 37% | 0% | 0% |  |  |  |  | > 10 µM |
| O=C(CCO)NCCn1ccc2ncnc(Nc3ccc(Oc4cccc(C(F)(F)F)c4)c(Cl)c3)c21 | 0% | 24% | 12% | 0% | 0% | 0% | 0% | 0% | 0% | 3% | 0% | 0% | 0% |  |  |  |  |  |
